Test results as given in PubChem BioAssay.
Unmarked numbers belong to inactive results. No rule for the calls is given here.

system: Aerobactin synthetase IucA (Klebsiella pneumoniae, hypervirulent); test: biochemical IucA inhibition screen of LOPAC library by absorbance (AID 1346212); settings: IucA enzyme assay, absorbance (OD) readout; active compounds read low;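 tested at 8 µM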;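 also: 100% = no compound wells and 0% = no enzyme wells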

Row | SMILES | remaining activity
1 | Nc1ncnc2n[nH]c(Nc3ccc(F)cc3)c12 | 101%
2 | CSc1nc(N)c2ncn([C@@H]3O[C@H](COP(=O)(O)OP(=O)(O)OP(=O)(O)O)[C@H](O)C3O)c2n1 (some centres not stated) | 109%
3 | N#C/C(=C\c1ccc(O)c(O)c1)C(=O)NCCCNC(=O)/C(C#N)=C/c1ccc(O)c(O)c1 | 98.2%
4 | CCCn1c(=O)c2[nH]c(-c3ccc(OCC(=O)NCCN)cc3)nc2n(CCC)c1=O | 109%
5 | O=C(O)C1=CCCN(CCON=C(c2ccccc2)c2ccccc2)C1 | 104%
6 | COC(=O)C(N)Cc1ccc(Cl)cc1 (configuration not stated) | 91.4%
7 | OC[C@H]1O[C@@H](n2cnc3c(NC4CCCC4)ncnc32)[C@H](O)[C@@H]1O | 117%
